An excerpt weighted towards active compounds, which were near 2.3% of everything screened.
M1 antag: human M1 muscarinic receptor antagonists, primary screen, CHO-K1 cells, Fluo-8 calcium fluorescence, 1536-well; CHO-K1 hM1, ACh EC80 antagonist; inhibition, % at 3 µM; 360,000 compounds, 1.3% hits; AID 588852, 2011;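 active = percent inhibition above its own plate's cutoff, namely the mean of that plate's compound wells plus 3 SD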;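 note: peak over basal fluorescence ratio during 140 s after agonist addition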
Target sequence (P11229 whole entry, looked up): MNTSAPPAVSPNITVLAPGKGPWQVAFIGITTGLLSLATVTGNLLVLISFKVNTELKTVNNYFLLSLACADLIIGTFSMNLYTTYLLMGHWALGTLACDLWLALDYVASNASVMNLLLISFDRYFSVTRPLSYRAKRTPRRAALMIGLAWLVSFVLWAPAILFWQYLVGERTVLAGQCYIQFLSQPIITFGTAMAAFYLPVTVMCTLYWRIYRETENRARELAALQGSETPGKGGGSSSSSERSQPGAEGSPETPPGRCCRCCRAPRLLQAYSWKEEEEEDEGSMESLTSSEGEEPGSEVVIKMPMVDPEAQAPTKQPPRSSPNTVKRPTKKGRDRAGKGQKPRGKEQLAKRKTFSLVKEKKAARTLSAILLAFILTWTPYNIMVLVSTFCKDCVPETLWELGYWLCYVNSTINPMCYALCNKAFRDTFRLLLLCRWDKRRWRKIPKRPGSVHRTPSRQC
CHRM1 PAM: human M1 muscarinic receptor positive allosteric modulators, primary screen, CHO-K1 cells, Fluo-8 calcium fluorescence, 1536-well | Muscarinic acetylcholine receptor M1 (Homo sapiens), P11229 | 360,000 compounds, 0.088% hits | activation, % at 3 µM | CHO-K1 hM1, ACh EC20; 0% = ACh EC20, 100% = maximal ACh; in the data active = activation above about 19%, passing the limit was not always enough
CHO-K1 Ca antag: counter-screen for M1 antagonists: effect in parental CHO-K1 cells | inhibition, % at 3 µM | ATP-induced calcium, Fluo-8 fluorescence | AID 602250 | 360,000 compounds, 0.6% hits;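 active = inhibition above a per-plate cutoff, the plate's mean sample inhibition plus 3 SD, cut at about 24% in these data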
CHO-K1 Ca ag: counter-screen for M1 agonists: effect in parental CHO-K1 cells. Fluo-8 calcium fluorescence; scaled to maximal ATP response, vehicle zero. activation, % at 3 µM. 360,000 compounds, 0.48% hits. AID 602248, 2012; in the data active = activation above about 15%;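 note: untransfected CHO-K1 host cells lacking M1 receptor as counterscreen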
M1 ag: human M1 muscarinic receptor agonists, primary screen, Fluo-8 calcium fluorescence, CHO-K1 cells, HTS; Muscarinic acetylcholine receptor M1 (Homo sapiens), P11229; CHO-K1 hM1, agonist mode; 0% DMSO, 100% acetylcholine EC100; activation, % at 3 µM; 360,000 compounds, 0.33% hits; AID 588814, 2011;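 active = activation above the run's mean compound activation plus 3 SD, cut at about 16% in these data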;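 note: peak over basal fluorescence ratio within a 140 s kinetic read after compound addition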
CHO-K1 Ca PAM: nonselective calcium activators in parental CHO-K1 cells, primary screen, counter-screen for M1 PAM project, cell-based, Fluo-8 calcium fluorescence, full deck, 1536-well. ATP EC20; 0% at ATP EC20, 100% at ATP max. activation, % at 3 µM. 360,000 compounds, 0.02% hits;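 active = activation above the run cutoff, the mean activation of all test compounds plus 3 SD, cut at about 40% in these data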;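 note: peak over basal fluorescence ratio in a 140 s read after ATP addition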
Each line names hits and unclear results; the compound was inactive in the other large screens.

Cn1nnnc1SCC(=O)Nc1cc(S(=O)(=O)N2CCCCC2)ccc1Cl	none
O=C(Nc1nc(-c2ccc(F)c(F)c2)cs1)c1cc([N+](=O)[O-])ccc1N1CCOCC1	none
O=C(/C=C/c1ccccc1)CCN1CCCCC1	none
CC(C)Oc1cccc(C(=O)C2CCCN(Cc3cnn(C(C)C)c3)C2)c1 (stereo not drawn)	none
COc1ccccc1N1CCN(C2=Nc3cccc4cccc2c34)CC1	M1 antag 89
COCCn1c(SC(C)C(=O)NCC2CCCO2)nc2scc(-c3ccc(F)cc3)c2c1=O (stereo not drawn)	none
CSc1nc(SCCN(C)C)c2c3c(sc2n1)COC(C)(C)C3	M1 ag 51
O=C(Nc1cccc(F)c1)C1CCN(S(=O)(=O)c2cccc3nonc23)CC1	CHO-K1 Ca ag 20
OC(COC(c1ccc(Cl)cc1)c1ccc(Cl)cc1)CN1CCc2ccccc2C1 (stereo not drawn)	CHO-K1 Ca ag 16.0
O=C(c1ccc(CSc2nc3ccncc3[nH]2)cc1)N1CCCCCC1	none
O=C(O)CN1C(=O)/C(=C/C=C/c2ccccc2)SC1=S	CHO-K1 Ca antag 31
CC1OC2CC(=O)OC2C2=C1C(=O)c1c(O)cccc1C2=O (stereo not drawn)	M1 antag 50, M1 ag 16
CN(C)C(=O)Cn1cc(S(=O)(=O)Cc2ccccc2)c2ccccc21	none
Cc1ccc(O)c(NC(=S)NC(=O)Cc2ccc(Cl)cc2)c1	M1 antag 97, CHO-K1 Ca antag 90, CHO-K1 Ca ag 58, M1 ag 79
CCc1nc2c(OCC3COc4ccccc4O3)cccn2c1N(C)C(=O)c1cccs1 (stereo not drawn)	CHO-K1 Ca antag 31
O=C(Oc1ccc2c(c1)O/C(=C\c1ccncc1)C2=O)c1cccs1	none
CC(=O)c1c(C)[nH]c(C(=O)Nc2cccc(C(F)(F)F)c2)c1C	M1 antag 24.7, CHO-K1 Ca ag 18.4
COc1ccc(-c2noc(CCCC(=O)NC3CCCC3)n2)cc1	none
COc1ccc(OC)c(N2C(=O)c3ccccc3C2c2nnnn2-c2ccc3c(c2)OCCO3)c1 (stereo not drawn)	none (no result: M1 antag, CHRM1 PAM, M1 ag)
O=C(CNCc1ccc(Cl)cc1)Nc1ccc2c(c1)OCCO2	CHO-K1 Ca ag 22
COc1ccc(C2=NS(=O)(=O)N(C)C(C(=O)Nc3ccc4c(c3)OCO4)=C2)cc1OC	none
Cc1ccc(CN2CCN(CCCn3cnc4c(OCc5ccccc5)ncnc43)CC2)cc1	M1 antag 47
COc1ccccc1CCNC(=O)C(=O)c1cn(CC(=O)N2CCCC2)c2ccccc12	none
O=c1ccn([C@@H]2O[C@H](CNS(=O)(=O)C3CC3)[C@@H](O)[C@H]2O)c(=O)[nH]1	none
O=C(Nc1oc2ccc(Cl)cc2c(=O)c1-c1ccc(F)cc1)c1ccco1	none
COc1ccc(-c2nnc(-c3ccc(N(C)C)cc3)o2)cc1	none
Oc1ccccc1C1=NC(c2ccccc2)NC(c2ccccc2)C1 (stereo not drawn)	CHO-K1 Ca antag 26
COc1ccccc1NC(=S)N1CCN(c2nc(-c3ccccc3)cs2)CC1	none
Cc1c(N2C(=O)c3ccc(Br)cc3C2=O)c(=O)n(-c2ccccc2)n1C	M1 antag 74
CCc1ccc(OCc2nnc(SCCN3CCOCC3)n2CC)cc1	M1 antag 63
CC(C)CSC1=NSC2=NC(=O)/C(=C\c3coc4ccccc4c3=O)C(=N)N12	M1 antag 60, CHO-K1 Ca antag 60, CHO-K1 Ca ag 107, M1 ag 143
CC1(C(=O)Nc2ccc3c(c2)OCO3)CCN1Cc1csc2ccccc12 (stereo not drawn)	CHO-K1 Ca PAM 40
CCOC(=O)[C@]12CCC=C1N(Cc1cccc3ccccc13)C(=O)[C@H](CC(=O)NCCCCc1ccccc1)C2	none (no result: M1 antag, CHRM1 PAM, M1 ag)
CC(=O)N1CCN(CC(C)(C)NS(=O)(=O)c2ccccc2)CC1	none
CN(C)c1ccc2nc3c(=O)[nH]c(=O)nc-3n(CC(O)C(O)C(O)CO)c2c1 (stereo not drawn)	M1 ag 18
C=CC(=O)Nc1ccc(N(C)c2ccnc(Nc3ccc(N4CCN(C)CC4)cc3)n2)cc1	M1 antag 56
COc1ccc(C[C@H]2CN3C(=NC[C@H]3C)N2CCNC(=O)c2ccc(C)c(Br)c2)cc1	M1 antag 76
CC(Oc1ccc(Br)cc1)C(=O)Nc1nnc(C2CC2)s1 (stereo not drawn)	M1 ag 18
Cc1ccnc(SCCn2c(N3CCOCC3)nc3c2c(=O)[nH]c(=O)n3C)n1	none
Cc1cccc2c(N=NC(=O)c3ccc(NS(=O)(=O)c4cccs4)cc3)c(O)[nH]c12	M1 antag 37
Cc1nc2ccc(NC(=S)NC(C)C)cc2nc1C	none
CCCC(=O)NC(=S)Nc1ccc(N2CCN(C(=O)c3cccs3)CC2)cc1	CHO-K1 Ca ag 15.4
CC(C)C[C@H]1CN(CCCC[C@H]2CNC(=O)C(=O)N2Cc2ccccc2)C(=O)C(=O)N1CCC1CCCCC1	none (no result: M1 antag, CHRM1 PAM, M1 ag)
CCN(CC(=O)NCc1ccc(Cl)cc1)C(=O)CCC(=O)c1ccc(F)cc1	none
COc1ccccc1N(C(=O)c1cncc(Br)c1)c1nc(-c2ccc(C)cc2)cs1	none
CC(=O)N1CCc2cc(S(=O)(=O)NCCC(=O)NCCc3ccc(Cl)cc3)ccc21	CHO-K1 Ca ag 16
CCOC(=O)c1ccc(NC(=O)c2ccc(CN3CCc4ccccc4C3)cc2)cc1	none
COC(=O)c1ccc(OS(=O)(=O)c2ccc(NC(C)=O)cc2)cc1	CHO-K1 Ca antag 24
O=c1c(O)c(-c2cccs2)oc2ccccc12	M1 ag 16
CCn1cnc2sc(C(=O)Oc3cccc(C)c3)c(C)c2c1=O	CHO-K1 Ca ag 15.1
CC(=O)Nc1ccc(Nc2nc(C)c([N+](=O)[O-])c(Nc3ccc(NC(C)=O)cc3)n2)cc1	none
CO/N=C(/C(=O)N[C@@H]1C(=O)N2C(C(=O)O)=CCS[C@H]12)c1cnc(N)s1	none
C#Cc1ccc([C@H]2C=C(C(=O)NCc3ccccc3)O[C@@H](OCC)[C@@H]2CCCO)cc1	M1 antag 63.2
O=C(CSc1nc(=O)n(CCCN2CCOCC2)c2c1CCCC2)Nc1ccc(F)cc1	M1 antag 31
